Assays:
Assay in all cases: DAPPL (digital affinity profiling via proximity ligation, sequencing); 10 mM Tris-HCl pH 7.5, 50 mM NaCl, 1 mM DTT, 4% glycerol, room temperature, 30 min; GST-TFs on glutathione beads, 16-mer random dsDNA library, 0.1% formaldehyde crosslink after washing; high values mean tight binding
Conditions in all cases: protein: recombinant; tags: N-terminal GST; dsDNA, one strand shown
[1] = biological target: T1, ELF3 (Homo sapiens, UniProt P78545 1-371)
T1 sequence: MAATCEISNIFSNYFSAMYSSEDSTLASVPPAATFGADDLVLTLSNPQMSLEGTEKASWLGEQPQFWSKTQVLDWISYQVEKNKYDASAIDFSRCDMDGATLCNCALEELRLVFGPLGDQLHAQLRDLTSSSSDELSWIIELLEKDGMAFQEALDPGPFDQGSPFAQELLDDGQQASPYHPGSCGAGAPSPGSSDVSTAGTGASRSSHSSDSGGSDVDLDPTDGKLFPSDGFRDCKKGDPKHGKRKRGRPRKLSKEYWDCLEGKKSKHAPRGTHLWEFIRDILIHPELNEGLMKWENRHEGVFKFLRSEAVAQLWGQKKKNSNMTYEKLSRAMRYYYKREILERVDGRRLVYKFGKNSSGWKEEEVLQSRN
Procedure, shortened: (§1)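 Binding signal is defined as a hexamer's read frequency for one factor over its frequency for the tag-only sample. To obtain reads, GST-fused human transcription factors were expressed in yeast, captured on glutathione beads, barcoded with DNA and pooled with that sample. Pools met 200 nmole of a 16-mer random double-stranded DNA library in Tris/NaCl/DTT/glycerol buffer for 30 min at room temperature before washing, 0.1% formaldehyde crosslinking, proximity ligation (BsaI/T4 ligase, 1 h, 37 °C), PCR and Illumina NextSeq500 sequencing.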

[2] = biological target: T2, ETV7 (Homo sapiens, UniProt Q9Y603 1-341)
T2 sequence: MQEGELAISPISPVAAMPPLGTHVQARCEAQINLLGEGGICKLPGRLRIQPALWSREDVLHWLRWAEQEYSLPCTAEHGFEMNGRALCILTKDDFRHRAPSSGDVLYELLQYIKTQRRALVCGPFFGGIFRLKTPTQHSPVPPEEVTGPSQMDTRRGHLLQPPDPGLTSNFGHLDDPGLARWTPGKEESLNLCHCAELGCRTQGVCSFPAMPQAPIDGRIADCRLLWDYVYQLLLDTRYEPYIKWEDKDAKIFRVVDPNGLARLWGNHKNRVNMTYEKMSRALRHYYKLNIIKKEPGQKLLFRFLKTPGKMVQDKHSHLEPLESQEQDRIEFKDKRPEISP
Procedure, shortened: as §1

[3] = biological target: T3, ELK4 (Homo sapiens, UniProt P28324-2 1-405)
T3 sequence: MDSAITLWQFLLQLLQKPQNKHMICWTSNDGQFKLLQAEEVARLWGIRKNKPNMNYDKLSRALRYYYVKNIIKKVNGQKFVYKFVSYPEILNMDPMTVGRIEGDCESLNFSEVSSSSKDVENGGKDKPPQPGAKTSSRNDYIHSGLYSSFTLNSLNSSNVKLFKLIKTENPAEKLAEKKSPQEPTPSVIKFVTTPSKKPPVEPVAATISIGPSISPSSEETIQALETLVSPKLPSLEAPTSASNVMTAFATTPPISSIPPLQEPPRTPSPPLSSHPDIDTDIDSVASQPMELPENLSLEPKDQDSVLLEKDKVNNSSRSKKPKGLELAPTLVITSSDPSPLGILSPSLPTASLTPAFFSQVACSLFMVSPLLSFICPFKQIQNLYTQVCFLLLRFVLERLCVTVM
Procedure, shortened: as §1

[4] = biological target: T4, ETV2 (Homo sapiens, UniProt O00321 1-342)
T4 sequence: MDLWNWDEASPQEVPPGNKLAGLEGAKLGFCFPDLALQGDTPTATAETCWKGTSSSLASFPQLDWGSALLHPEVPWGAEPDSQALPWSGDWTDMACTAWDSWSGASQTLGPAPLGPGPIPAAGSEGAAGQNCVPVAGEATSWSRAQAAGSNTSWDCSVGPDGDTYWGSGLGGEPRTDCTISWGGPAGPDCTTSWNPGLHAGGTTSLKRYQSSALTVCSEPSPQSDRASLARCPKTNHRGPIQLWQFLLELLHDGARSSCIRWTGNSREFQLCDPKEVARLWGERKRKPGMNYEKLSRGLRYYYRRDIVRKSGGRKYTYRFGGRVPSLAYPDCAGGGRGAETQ
Procedure, shortened: as §1

[5] = biological target: T5, SPDEF (Homo sapiens, UniProt O95238 1-335)
T5 sequence: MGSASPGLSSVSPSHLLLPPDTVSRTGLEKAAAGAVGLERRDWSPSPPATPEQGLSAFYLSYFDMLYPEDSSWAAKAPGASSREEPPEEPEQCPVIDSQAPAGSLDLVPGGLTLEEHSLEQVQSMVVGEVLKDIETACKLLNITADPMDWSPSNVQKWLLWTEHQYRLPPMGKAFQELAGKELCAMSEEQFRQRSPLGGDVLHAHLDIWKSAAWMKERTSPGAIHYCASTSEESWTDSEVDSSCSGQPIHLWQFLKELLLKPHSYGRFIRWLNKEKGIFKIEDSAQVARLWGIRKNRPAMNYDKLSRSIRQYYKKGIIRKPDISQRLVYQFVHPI
Procedure, shortened: as §1

[6] = biological target: CRX (Homo sapiens, UniProt O43186 1-299)
Procedure, shortened: as §1

Sequence of CRX (O43186 whole entry): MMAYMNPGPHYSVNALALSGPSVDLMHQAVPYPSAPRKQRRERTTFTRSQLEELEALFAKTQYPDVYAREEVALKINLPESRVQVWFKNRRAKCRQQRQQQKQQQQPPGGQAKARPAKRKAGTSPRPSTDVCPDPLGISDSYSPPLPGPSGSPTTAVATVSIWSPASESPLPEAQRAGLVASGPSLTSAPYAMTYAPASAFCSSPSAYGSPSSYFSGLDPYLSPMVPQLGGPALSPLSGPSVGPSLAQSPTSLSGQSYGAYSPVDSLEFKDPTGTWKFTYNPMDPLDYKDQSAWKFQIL

| Sequence | binding signal [1] | binding signal [2] | binding signal [3] | binding signal [4] | binding signal [5] | binding signal [6] |
| --- | --- | --- | --- | --- | --- | --- |
| GTACGC | 1.17 fold enrichment (6-mer frequency, TF over GST control) | 1.09 fold enrichment (6-mer frequency, TF over GST control) |  |  |  |  |
| GGCTCG | 1 fold enrichment (6-mer frequency, TF over GST control) |  | 1.11 fold enrichment (6-mer frequency, TF over GST control) |  |  |  |
| GAAGTC | 1.1 fold enrichment (6-mer frequency, TF over GST control) | 1.1 fold enrichment (6-mer frequency, TF over GST control) |  | 1.08 fold enrichment (6-mer frequency, TF over GST control) | 1.06 fold enrichment (6-mer frequency, TF over GST control) |  |
| GGCCCC | 1.02 fold enrichment (6-mer frequency, TF over GST control) |  | 1.02 fold enrichment (6-mer frequency, TF over GST control) | 1.13 fold enrichment (6-mer frequency, TF over GST control) | 1.05 fold enrichment (6-mer frequency, TF over GST control) |  |
| GGAAGA | 1.19 fold enrichment (6-mer frequency, TF over GST control) | 1.13 fold enrichment (6-mer frequency, TF over GST control) |  | 1.09 fold enrichment (6-mer frequency, TF over GST control) |  |  |
| AAACCG | 1.07 fold enrichment (6-mer frequency, TF over GST control) | 1.04 fold enrichment (6-mer frequency, TF over GST control) |  | 1.03 fold enrichment (6-mer frequency, TF over GST control) | 1.11 fold enrichment (6-mer frequency, TF over GST control) |  |
| CAGCTA | 1.1 fold enrichment (6-mer frequency, TF over GST control) | 1.13 fold enrichment (6-mer frequency, TF over GST control) | 1.16 fold enrichment (6-mer frequency, TF over GST control) |  |  | 1.05 fold enrichment (6-mer frequency, TF over GST control) |
| GGTCCT |  | 1.09 fold enrichment (6-mer frequency, TF over GST control) | 1.05 fold enrichment (6-mer frequency, TF over GST control) | 1.13 fold enrichment (6-mer frequency, TF over GST control) | 1.1 fold enrichment (6-mer frequency, TF over GST control) |  |
| CCCCGT | 1.26 fold enrichment (6-mer frequency, TF over GST control) |  |  | 1.1 fold enrichment (6-mer frequency, TF over GST control) | 1 fold enrichment (6-mer frequency, TF over GST control) |  |
| CGCTGG |  | 1.02 fold enrichment (6-mer frequency, TF over GST control) | 1.01 fold enrichment (6-mer frequency, TF over GST control) | 1.03 fold enrichment (6-mer frequency, TF over GST control) |  |  |
| ATACCG | 1.2 fold enrichment (6-mer frequency, TF over GST control) | 1.04 fold enrichment (6-mer frequency, TF over GST control) | 1.04 fold enrichment (6-mer frequency, TF over GST control) | 1.07 fold enrichment (6-mer frequency, TF over GST control) | 1.19 fold enrichment (6-mer frequency, TF over GST control) |  |
| GCCGCC | 1.08 fold enrichment (6-mer frequency, TF over GST control) | 1.03 fold enrichment (6-mer frequency, TF over GST control) |  |  |  |  |
| TGTGGT | 1.2 fold enrichment (6-mer frequency, TF over GST control) | 1.11 fold enrichment (6-mer frequency, TF over GST control) | 1.03 fold enrichment (6-mer frequency, TF over GST control) | 1.07 fold enrichment (6-mer frequency, TF over GST control) | 1.07 fold enrichment (6-mer frequency, TF over GST control) |  |
| TCGCTG | 1.12 fold enrichment (6-mer frequency, TF over GST control) | 1.06 fold enrichment (6-mer frequency, TF over GST control) | 1.15 fold enrichment (6-mer frequency, TF over GST control) |  |  |  |
| CAACCG | 1.08 fold enrichment (6-mer frequency, TF over GST control) |  |  | 1.08 fold enrichment (6-mer frequency, TF over GST control) | 1.15 fold enrichment (6-mer frequency, TF over GST control) |  |
| CTATCA | 1.02 fold enrichment (6-mer frequency, TF over GST control) | 1.06 fold enrichment (6-mer frequency, TF over GST control) | 1.06 fold enrichment (6-mer frequency, TF over GST control) | 1.05 fold enrichment (6-mer frequency, TF over GST control) | 1.07 fold enrichment (6-mer frequency, TF over GST control) | 1.01 fold enrichment (6-mer frequency, TF over GST control) |
| GTCCGC | 1.01 fold enrichment (6-mer frequency, TF over GST control) |  | 1.09 fold enrichment (6-mer frequency, TF over GST control) |  | 1.07 fold enrichment (6-mer frequency, TF over GST control) |  |
| ACTAGG |  |  | 1.03 fold enrichment (6-mer frequency, TF over GST control) | 1.28 fold enrichment (6-mer frequency, TF over GST control) | 1.1 fold enrichment (6-mer frequency, TF over GST control) |  |
| GTCCTG | 1.07 fold enrichment (6-mer frequency, TF over GST control) | 1.26 fold enrichment (6-mer frequency, TF over GST control) |  | 1.29 fold enrichment (6-mer frequency, TF over GST control) | 1.34 fold enrichment (6-mer frequency, TF over GST control) |  |
| GGTATG |  | 1.01 fold enrichment (6-mer frequency, TF over GST control) | 1.09 fold enrichment (6-mer frequency, TF over GST control) | 1.05 fold enrichment (6-mer frequency, TF over GST control) | 1.02 fold enrichment (6-mer frequency, TF over GST control) |  |
| GTACCC | 1.17 fold enrichment (6-mer frequency, TF over GST control) | 1.06 fold enrichment (6-mer frequency, TF over GST control) | 1.17 fold enrichment (6-mer frequency, TF over GST control) | 1.11 fold enrichment (6-mer frequency, TF over GST control) | 1.14 fold enrichment (6-mer frequency, TF over GST control) |  |
| GCAACC |  | 1.01 fold enrichment (6-mer frequency, TF over GST control) |  |  | 1.13 fold enrichment (6-mer frequency, TF over GST control) |  |
| CCCCCC | 1.28 fold enrichment (6-mer frequency, TF over GST control) | 1.13 fold enrichment (6-mer frequency, TF over GST control) | 1.23 fold enrichment (6-mer frequency, TF over GST control) | 1.26 fold enrichment (6-mer frequency, TF over GST control) | 1.08 fold enrichment (6-mer frequency, TF over GST control) |  |
| TGGGTA | 1.1 fold enrichment (6-mer frequency, TF over GST control) | 1.01 fold enrichment (6-mer frequency, TF over GST control) | 1.02 fold enrichment (6-mer frequency, TF over GST control) | 1.14 fold enrichment (6-mer frequency, TF over GST control) |  |  |
| GGTTAT |  | 1.12 fold enrichment (6-mer frequency, TF over GST control) |  | 1.09 fold enrichment (6-mer frequency, TF over GST control) | 1.05 fold enrichment (6-mer frequency, TF over GST control) | 1.04 fold enrichment (6-mer frequency, TF over GST control) |
| AGTGCC |  | 1.05 fold enrichment (6-mer frequency, TF over GST control) |  | 1.08 fold enrichment (6-mer frequency, TF over GST control) |  |  |
| CGGATC |  |  |  | 1.03 fold enrichment (6-mer frequency, TF over GST control) | 1.67 fold enrichment (6-mer frequency, TF over GST control) | 1.21 fold enrichment (6-mer frequency, TF over GST control) |
| TCATAC | 1.08 fold enrichment (6-mer frequency, TF over GST control) | 1.09 fold enrichment (6-mer frequency, TF over GST control) | 1.07 fold enrichment (6-mer frequency, TF over GST control) | 1.15 fold enrichment (6-mer frequency, TF over GST control) | 1.05 fold enrichment (6-mer frequency, TF over GST control) | 1.02 fold enrichment (6-mer frequency, TF over GST control) |

Reference: paper PMC7862700, “An all-to-all approach to the identification of sequence-specific readers for epigenetic DNA modifications on cytosine”
